# From PubChem BioAssay (EPA / NIEHS)
# Where “and” joins values, the source holds several entries; their conditions need not be identical. Equal values may be shown once. Results filed as inconclusive are left out. Calls of active or inactive are those of the source. The calls were made as follows: active = hit-call score of the fitted dose curve at least 0.9, where 1 is the maximum; inconclusive = response in the unintended direction; inactive = score below 0.9.
# Experiments:
# [1] = target: human Casein Kinase 1-delta (CK1D), CSNK1D (gene 1453) (UniProt P48730); assay: NVS_ENZ_hCK1D: NovaScreen (NVS) Enzymatic Assay for human Casein Kinase 1-delta (CK1D) (AID 2283148)
# Summary of the method: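 Recombinant human CK1-delta, cell-free; fluorescent substrate with electrophoretic mobility-shift separation of product, read 1 h after dosing. Single 25 uM duplicate screen, then concentration-response up to 50 uM; loss of signal vs DMSO.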
# [2] = target: human Beta-secretase (BACE), BACE1 (gene 23621) (UniProt P56817); assay: NVS_ENZ_hBACE: NovaScreen (NVS) Enzymatic Assay for human Beta-secretase (BACE) (AID 2283140);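 also: hits are inhibitors that reduce fluorescent substrate signal versus DMSO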
# Summary of the method: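 Cell-free fluorescence-intensity assay of recombinant BACE1 expressed in SF9 cells, read 1 hour after dosing. Loss of signal indicates reduced protease activity, fitted relative to DMSO negative control. Primary screen at 25 uM in duplicate; actives followed in concentration series.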
# [3] = target: human Caspase 8 (CASP8), CASP8 (gene 841) (UniProt Q14790); assay: NVS_ENZ_hCASP8: NovaScreen (NVS) Enzymatic Assay for human Caspase 8 (CASP8) (AID 2283146)
# Summary of the method: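 E. coli-expressed enzyme was used in a cell-free fluorogenic substrate assay read 1 h after dosing. Loss of signal was scored relative to DMSO, and the primary screen was run in duplicate at 25 uM.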
# [4] = target: Caspase-3 (Homo sapiens) (UniProt P42574); assay: NVS_ENZ_hCASP3: NovaScreen (NVS) Enzymatic Assay for human Caspase 3 (CASP3) (AID 2283139)
# Summary of the method: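 Recombinant human caspase-3 from E. coli with a fluorogenic substrate, read by fluorescence 1 h after dosing. Primary screen in duplicate at 25 uM. Actives (for example ≥30% inhibition) rerun as concentration-response up to 50 uM.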
# [5] = target: human AKT serine/threonine Kinase 2 (AKT2), AKT2 (gene 208) (UniProt P31751); assay: NVS_ENZ_hAKT2: NovaScreen (NVS) Enzymatic Assay for human AKT serine/threonine Kinase 2 (AKT2) (AID 2283141)
# Summary of the method: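 Cell-free fluorescence/electrophoretic mobility shift readout of recombinant human AKT2 activity, 1 h after chemical dosing. Duplicate primary screen at 25 uM, then singleton concentration-response up to 50 uM; loss of signal versus DMSO baseline.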
# [6] = target: human AMP-activated Protein Kinase, alpha 1 (AMPKa1), PRKAA1 (gene 5562) (UniProt Q13131); assay: NVS_ENZ_hAMPKa1: NovaScreen (NVS) Enzymatic Assay for human AMP-activated Protein Kinase, alpha 1 (AMPKa1) (AID 2283130)
# Summary of the method: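 Recombinant human AMPKα1 activity was measured cell-free by fluorescent substrate conversion with electrophoretic mobility-shift separation, 1 h after dosing. Duplicate single-point screening was at 25 uM; actives (≥30% inhibition) were retested in concentration-response up to 50 uM.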
# [7] = target: CDK2 (gene 1017) (UniProt P24941); assay: NVS_ENZ_hCDK2: NovaScreen (NVS) Enzymatic Assay for human Cyclin-Cependent Kinase 2 (CDK2) (AID 2283144)
# Summary of the method: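 Cell-free recombinant human CDK2 with fluorescent substrate, product separated by electrophoretic mobility shift; 1 hr read. Primary screen at 25 uM in duplicate, actives retested in concentration-response up to 50 uM; loss of signal versus DMSO.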
# [8] = target: human Epidermal Growth Factor Receptor (EGFR), EGFR (gene 1956) (UniProt P00533); assay: NVS_ENZ_hEGFR: NovaScreen (NVS) Enzymatic Assay for human Epidermal Growth Factor Receptor (EGFR) (AID 2283151)
# Summary of the method: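 Cell-free kinase assay, fluorescence plus electrophoretic mobility shift separating substrate and product, read 1 hour after dosing; loss of signal vs DMSO. Duplicate screen at 25 uM, then concentration-response to 50 uM.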
# [9] = target: human Acetylcholinesterase (AChE), ACHE (gene 43) (UniProt P22303); assay: NVS_ENZ_hAChE: NovaScreen (NVS) Enzymatic Assay for human Acetylcholinesterase (AChE) (AID 2283129)
# Summary of the method: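 Cell-free colorimetric enzyme-activity assay; compounds read 0.33 hour after dosing, loss of signal vs DMSO baseline. Primary screen in duplicate at 25 uM single concentration, with active compounds retested in concentration series.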
# [10] = target: human Caspase 2 (CASP2), CASP2 (gene 835) (UniProt P42575); assay: NVS_ENZ_hCASP2: NovaScreen (NVS) Enzymatic Assay for human Caspase 2 (CASP2) (AID 2283135)
# Summary of the method: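 E. coli-expressed enzyme in a cell-free protease assay, fluorescence read 1 h after dosing. Compounds at 25 uM in duplicate, with concentration-response up to 50 uM for hits; loss of signal against DMSO baseline.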
# [11] = target: human Caspase 10 (CASP10), CASP10 (gene 843) (UniProt Q92851); assay: NVS_ENZ_hCASP10: NovaScreen (NVS) Enzymatic Assay for human Caspase 10 (CASP10) (AID 2283133)
# Summary of the method: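 Recombinant human caspase-10 from E. coli, cell-free fluorogenic substrate assay read 1 h after dosing. Primary duplicate screen at 25 uM; hits (e.g. ≥30% inhibition) run singly in concentration-response up to 50 uM, normalised to DMSO.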
# [12] = target: human Caspase 5 (CASP5), CASP5 (gene 838) (UniProt P51878); assay: NVS_ENZ_hCASP5: NovaScreen (NVS) Enzymatic Assay for human Caspase 5 (CASP5) (AID 2283137)
# Summary of the method: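 Recombinant E. coli-expressed human caspase 5 in a cell-free enzyme assay; fluorescence intensity read 2 hours after chemical dosing. Single-concentration duplicate screen at 25 uM, then concentration-response up to 50 uM for hits; DMSO negative control.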
# [13] = target: human Acid Phosphatase 1 (ACP1), ACP1 (gene 52) (UniProt P24666); assay: NVS_ENZ_hACP1: NovaScreen (NVS) Enzymatic Assay for human Acid Phosphatase 1 (ACP1) (AID 2283136)
# Summary of the method: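 Recombinant enzyme expressed in Sf9 cells, tested cell-free; activity read by fluorescence with electrophoretic mobility shift separation of substrate and product, 1.5 h after dosing. Primary screen in duplicate at 25 uM, actives then run in concentration series; loss of signal versus DMSO.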
# [14] = target: human Aurora Kinase A - serine/threonine-protein Kinase 6 (AurA), AURKA (gene 6790) (UniProt O14965); assay: NVS_ENZ_hAurA: NovaScreen (NVS) Enzymatic Assay for human Aurora Kinase A - serine/threonine-protein Kinase 6 (AurA) (AID 2283142)
# Summary of the method: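 Cell-free enzymatic assay with human Aurora A, 1 hour after dosing. Fluorescent substrate turnover detected after electrophoretic mobility shift separation of substrate and product. Screened at 25 uM, actives retested in concentration-response up to 50 uM.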
# [15] = target: human Colony Stimulating Factor 1 Receptor (CSF1R), CSF1R (gene 1436) (UniProt P07333); assay: NVS_ENZ_hCSF1R: NovaScreen (NVS) Enzymatic Assay for human Colony Stimulating Factor 1 Receptor (CSF1R) (AID 2283150)
# Summary of the method: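 Cell-free recombinant human CSF1R kinase with fluorescent substrate, product separated by electrophoretic mobility shift; read 1 h after dosing. Primary screen at 25 uM in duplicate, actives then in concentration-response up to 50 uM, relative to DMSO.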
# [16] = target: rat CYP2D1, Cyp2d1 (gene 266684) (UniProt P10633); assay: NVS_ADME_rCYP2D1: NovaScreen (NVS) CYP450-related Enzyme Activity (ADME) Assay for rat CYP2D1 (AID 2283122)
# Summary of the method: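 Cell-free fluorescence enzyme-activity assay on extracted rat CYP2D1 protein, read 0.75 h after dosing. Primary screen in duplicate at 10 uM; qualifying chemicals then run in concentration-response to 20 uM max, loss-of-signal versus acetonitrile baseline.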
# [17] = test system: rat CYP3A1, gene 25642; assay: NVS_ADME_rCYP3A1: NovaScreen (NVS) CYP450-related Enzyme Activity (ADME) Assay for rat CYP3A1 (AID 2283126)
# Summary of the method: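 Cell-free recombinant CYP assay with fluorescent substrate, read 0.5 h after dosing. Screened at 10 uM in duplicate, hits at up to 20 uM in concentration-response; loss of signal versus acetonitrile baseline.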
# [18] = target: human AKT serine/threonine Kinase 1 (AKT1), AKT1 (gene 207) (UniProt P31749); assay: NVS_ENZ_hAKT1: NovaScreen (NVS) Enzymatic Assay for human AKT serine/threonine Kinase 1 (AKT1) (AID 2283138)
# Summary of the method: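 Cell-free recombinant enzyme with substrate; activity read by fluorescence intensity after electrophoretic mobility shift separating substrate from product, 1 h after dosing. Single-concentration duplicates at 25 uM, then singleton concentration-response up to 50 uM; loss of signal versus DMSO.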
# [19] = target: rat CYP2C11, Cyp2c11 (gene 29277) (UniProt P08683); assay: NVS_ADME_rCYP2C11: NovaScreen (NVS) CYP450-related Enzyme Activity (ADME) Assay for rat CYP2C11 (AID 2283118)
# Summary of the method: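 Cell-free recombinant rat enzyme with fluorescent substrate; readout 0.33 h after dosing, loss of signal versus acetonitrile control. Initial duplicate single-point at 10 uM; actives rerun in concentration series.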
# [20] = target: rat CYP3A2, Cyp3a2 (gene 266682) (UniProt P05183); assay: NVS_ADME_rCYP3A2: NovaScreen (NVS) CYP450-related Enzyme Activity (ADME) Assay for rat CYP3A2 (AID 2283128)
# Summary of the method: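 Cell-free rat CYP3A2 enzyme assay with fluorescent substrate, read 0.5 h after dosing. Primary duplicate screen at 10 uM; actives run in concentration-response up to 20 uM, relative to acetonitrile baseline.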
# human AMP-activated Protein Kinase, alpha 1 (AMPKa1), PRKAA1 (gene 5562), sequence (Q13131 whole entry, looked up): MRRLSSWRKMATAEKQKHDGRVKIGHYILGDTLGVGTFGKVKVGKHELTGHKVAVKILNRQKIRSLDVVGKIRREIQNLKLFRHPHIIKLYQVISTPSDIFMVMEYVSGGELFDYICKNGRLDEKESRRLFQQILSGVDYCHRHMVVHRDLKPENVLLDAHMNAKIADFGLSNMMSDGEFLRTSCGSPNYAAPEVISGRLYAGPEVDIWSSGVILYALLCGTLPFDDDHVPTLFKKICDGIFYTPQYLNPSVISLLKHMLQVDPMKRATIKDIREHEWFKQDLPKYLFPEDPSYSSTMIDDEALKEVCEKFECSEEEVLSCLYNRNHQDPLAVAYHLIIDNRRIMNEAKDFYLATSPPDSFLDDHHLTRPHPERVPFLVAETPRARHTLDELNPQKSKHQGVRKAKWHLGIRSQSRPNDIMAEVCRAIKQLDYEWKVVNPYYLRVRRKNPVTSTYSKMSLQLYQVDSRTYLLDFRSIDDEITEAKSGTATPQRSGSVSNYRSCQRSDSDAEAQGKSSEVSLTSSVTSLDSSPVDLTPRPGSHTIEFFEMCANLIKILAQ
# human Beta-secretase (BACE), BACE1 (gene 23621), sequence (P56817 whole entry, looked up): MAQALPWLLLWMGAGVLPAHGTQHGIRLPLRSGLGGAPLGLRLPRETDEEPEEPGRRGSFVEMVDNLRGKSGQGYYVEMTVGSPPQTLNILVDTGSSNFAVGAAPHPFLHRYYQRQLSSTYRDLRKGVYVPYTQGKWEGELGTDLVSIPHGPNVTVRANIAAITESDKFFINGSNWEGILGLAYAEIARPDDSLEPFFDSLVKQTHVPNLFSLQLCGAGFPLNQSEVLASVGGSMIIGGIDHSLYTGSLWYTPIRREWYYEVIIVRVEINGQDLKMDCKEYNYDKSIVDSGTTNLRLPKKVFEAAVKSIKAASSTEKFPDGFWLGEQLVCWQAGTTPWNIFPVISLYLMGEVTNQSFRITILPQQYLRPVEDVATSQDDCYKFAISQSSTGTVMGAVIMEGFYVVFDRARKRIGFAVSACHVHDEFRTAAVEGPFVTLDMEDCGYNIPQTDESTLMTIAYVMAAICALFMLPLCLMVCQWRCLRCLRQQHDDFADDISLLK
# human AKT serine/threonine Kinase 2 (AKT2), AKT2 (gene 208), sequence (P31751 whole entry, looked up): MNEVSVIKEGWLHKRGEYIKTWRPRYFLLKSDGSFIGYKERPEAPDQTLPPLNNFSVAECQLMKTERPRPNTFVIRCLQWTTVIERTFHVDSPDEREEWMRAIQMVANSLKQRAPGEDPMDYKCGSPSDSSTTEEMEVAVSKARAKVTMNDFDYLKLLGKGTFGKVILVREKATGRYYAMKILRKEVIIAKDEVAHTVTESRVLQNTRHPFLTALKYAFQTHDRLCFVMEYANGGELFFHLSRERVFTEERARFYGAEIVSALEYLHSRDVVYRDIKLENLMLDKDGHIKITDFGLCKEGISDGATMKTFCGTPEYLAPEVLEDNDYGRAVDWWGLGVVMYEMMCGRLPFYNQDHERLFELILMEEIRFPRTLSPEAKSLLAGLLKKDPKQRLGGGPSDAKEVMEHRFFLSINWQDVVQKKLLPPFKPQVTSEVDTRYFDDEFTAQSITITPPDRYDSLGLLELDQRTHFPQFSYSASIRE
# human Epidermal Growth Factor Receptor (EGFR), EGFR (gene 1956), sequence (P00533 whole entry, looked up): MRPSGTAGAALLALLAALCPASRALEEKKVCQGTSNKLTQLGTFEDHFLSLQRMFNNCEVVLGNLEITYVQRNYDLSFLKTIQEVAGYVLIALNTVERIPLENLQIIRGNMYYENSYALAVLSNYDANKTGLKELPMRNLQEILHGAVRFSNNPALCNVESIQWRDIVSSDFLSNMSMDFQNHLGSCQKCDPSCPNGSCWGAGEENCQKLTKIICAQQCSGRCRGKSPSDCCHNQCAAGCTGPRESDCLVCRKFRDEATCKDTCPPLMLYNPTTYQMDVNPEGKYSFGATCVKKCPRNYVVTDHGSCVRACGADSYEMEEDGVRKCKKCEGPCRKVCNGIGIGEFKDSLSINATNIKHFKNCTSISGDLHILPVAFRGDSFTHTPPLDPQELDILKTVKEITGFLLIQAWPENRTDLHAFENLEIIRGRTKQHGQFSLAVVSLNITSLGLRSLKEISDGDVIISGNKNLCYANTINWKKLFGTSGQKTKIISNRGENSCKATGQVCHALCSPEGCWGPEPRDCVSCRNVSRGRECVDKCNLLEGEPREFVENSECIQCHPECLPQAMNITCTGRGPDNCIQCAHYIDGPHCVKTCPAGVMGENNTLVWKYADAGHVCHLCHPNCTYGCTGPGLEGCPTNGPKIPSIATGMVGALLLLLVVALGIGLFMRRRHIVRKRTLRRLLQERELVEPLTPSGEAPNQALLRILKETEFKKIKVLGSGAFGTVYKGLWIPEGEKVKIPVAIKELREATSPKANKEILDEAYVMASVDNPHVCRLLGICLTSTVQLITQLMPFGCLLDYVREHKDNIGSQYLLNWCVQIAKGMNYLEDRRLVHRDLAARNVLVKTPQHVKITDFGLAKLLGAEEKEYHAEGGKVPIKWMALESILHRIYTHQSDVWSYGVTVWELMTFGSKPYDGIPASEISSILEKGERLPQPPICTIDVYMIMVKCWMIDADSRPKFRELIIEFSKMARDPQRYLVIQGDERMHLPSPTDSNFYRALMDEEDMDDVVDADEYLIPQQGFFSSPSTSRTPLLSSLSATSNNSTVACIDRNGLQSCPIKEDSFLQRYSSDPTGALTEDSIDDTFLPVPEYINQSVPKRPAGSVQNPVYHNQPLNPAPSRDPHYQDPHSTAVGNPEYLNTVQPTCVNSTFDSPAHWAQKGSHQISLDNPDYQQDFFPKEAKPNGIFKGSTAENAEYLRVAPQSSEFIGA
# human Caspase 2 (CASP2), CASP2 (gene 835), sequence (P42575 whole entry, looked up): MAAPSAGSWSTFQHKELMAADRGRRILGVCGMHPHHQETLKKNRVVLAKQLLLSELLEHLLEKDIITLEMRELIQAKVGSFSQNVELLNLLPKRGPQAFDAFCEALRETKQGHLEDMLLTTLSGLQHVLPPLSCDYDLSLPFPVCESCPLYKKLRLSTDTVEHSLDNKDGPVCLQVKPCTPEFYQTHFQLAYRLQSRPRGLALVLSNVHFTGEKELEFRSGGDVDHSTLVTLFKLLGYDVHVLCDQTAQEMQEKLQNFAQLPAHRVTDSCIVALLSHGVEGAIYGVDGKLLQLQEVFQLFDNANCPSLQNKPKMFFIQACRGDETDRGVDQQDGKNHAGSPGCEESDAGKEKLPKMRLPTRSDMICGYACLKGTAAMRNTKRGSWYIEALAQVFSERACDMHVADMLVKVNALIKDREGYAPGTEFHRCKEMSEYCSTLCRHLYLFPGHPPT
# human Colony Stimulating Factor 1 Receptor (CSF1R), CSF1R (gene 1436), sequence (P07333 whole entry, looked up): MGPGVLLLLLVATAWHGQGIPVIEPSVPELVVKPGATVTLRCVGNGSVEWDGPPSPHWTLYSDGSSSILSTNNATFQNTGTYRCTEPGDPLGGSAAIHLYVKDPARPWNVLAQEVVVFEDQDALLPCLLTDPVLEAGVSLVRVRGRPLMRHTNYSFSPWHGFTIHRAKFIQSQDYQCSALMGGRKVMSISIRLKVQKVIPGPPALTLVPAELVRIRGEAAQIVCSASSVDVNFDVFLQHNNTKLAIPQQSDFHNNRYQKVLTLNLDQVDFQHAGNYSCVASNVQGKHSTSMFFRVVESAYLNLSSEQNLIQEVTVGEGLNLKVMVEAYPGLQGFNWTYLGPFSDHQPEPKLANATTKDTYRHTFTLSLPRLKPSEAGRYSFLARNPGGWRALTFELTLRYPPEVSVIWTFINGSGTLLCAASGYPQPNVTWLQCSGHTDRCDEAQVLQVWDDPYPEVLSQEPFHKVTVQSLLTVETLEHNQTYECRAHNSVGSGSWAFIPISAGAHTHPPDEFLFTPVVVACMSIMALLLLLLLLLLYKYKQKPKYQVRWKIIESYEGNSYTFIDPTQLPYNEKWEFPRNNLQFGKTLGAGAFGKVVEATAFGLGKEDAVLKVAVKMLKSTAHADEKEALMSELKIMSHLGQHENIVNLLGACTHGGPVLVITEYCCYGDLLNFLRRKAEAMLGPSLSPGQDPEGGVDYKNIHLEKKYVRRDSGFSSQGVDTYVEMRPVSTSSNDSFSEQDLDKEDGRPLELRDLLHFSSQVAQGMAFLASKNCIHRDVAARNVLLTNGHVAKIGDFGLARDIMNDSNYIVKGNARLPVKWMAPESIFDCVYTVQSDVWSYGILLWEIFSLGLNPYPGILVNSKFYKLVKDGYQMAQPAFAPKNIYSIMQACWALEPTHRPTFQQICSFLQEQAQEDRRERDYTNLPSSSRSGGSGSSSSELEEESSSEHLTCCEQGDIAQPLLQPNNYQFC
# human Aurora Kinase A - serine/threonine-protein Kinase 6 (AurA), AURKA (gene 6790), sequence (O14965 whole entry, looked up): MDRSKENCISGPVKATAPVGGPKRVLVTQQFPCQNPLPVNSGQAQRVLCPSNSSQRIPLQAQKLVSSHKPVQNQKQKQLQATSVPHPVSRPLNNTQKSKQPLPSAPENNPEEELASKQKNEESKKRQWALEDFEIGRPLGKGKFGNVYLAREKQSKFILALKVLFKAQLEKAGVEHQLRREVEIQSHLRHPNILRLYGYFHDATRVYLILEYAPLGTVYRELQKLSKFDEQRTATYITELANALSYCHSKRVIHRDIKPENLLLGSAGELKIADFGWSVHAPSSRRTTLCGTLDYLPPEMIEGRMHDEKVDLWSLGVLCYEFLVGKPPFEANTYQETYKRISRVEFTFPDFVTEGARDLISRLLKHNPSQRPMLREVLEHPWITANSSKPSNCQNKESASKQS
# human Caspase 5 (CASP5), CASP5 (gene 838), sequence (P51878 whole entry, looked up): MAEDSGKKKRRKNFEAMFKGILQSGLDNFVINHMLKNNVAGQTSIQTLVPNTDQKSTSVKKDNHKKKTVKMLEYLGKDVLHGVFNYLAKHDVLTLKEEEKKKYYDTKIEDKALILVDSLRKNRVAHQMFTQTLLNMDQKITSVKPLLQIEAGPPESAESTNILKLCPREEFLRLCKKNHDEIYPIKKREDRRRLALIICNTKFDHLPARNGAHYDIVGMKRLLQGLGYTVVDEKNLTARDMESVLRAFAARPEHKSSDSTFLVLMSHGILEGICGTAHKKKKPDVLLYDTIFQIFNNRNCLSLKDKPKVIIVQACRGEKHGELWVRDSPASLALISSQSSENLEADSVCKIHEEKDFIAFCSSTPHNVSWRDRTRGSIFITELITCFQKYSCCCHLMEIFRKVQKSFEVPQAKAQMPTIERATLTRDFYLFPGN
compound,measurement,setting,value
O=C(NC(=O)c1c(F)cccc1F)Nc1cc(Cl)c(OC(F)(F)C(F)F)c(Cl)c1,outcome,[1],inactive
Cc1cccc(C)c1N,outcome,[2],inactive
same,outcome,[1],inactive
CCC(C)c1cc([N+](=O)[O-])cc([N+](=O)[O-])c1O (stereo unspecified),outcome,[3],inactive
same,outcome,[1],inactive
CC(C)(c1ccccc1)c1ccc(O)cc1,outcome,[4],inactive
same,AC50,[2],20.3 µM (active)
N#Cc1ccc(N(CC(N)=O)CC(F)(F)F)cc1C(F)(F)F,outcome,[5],inactive
O=C(O)C(F)(F)C(F)(F)C(F)(F)C(F)(F)C(F)(F)F,outcome,[6],inactive
same,outcome,[7],inactive
same,outcome,[8],inactive
CCCCCCCCCC[N+](C)(C)CCCCCCCCCC,AC50,[9],12.4 µM (active)
COS(=O)(=O)OC,outcome,[10],inactive
CO/C=C(/C(=O)OC)c1ccccc1COc1cccc(C(F)(F)F)n1,outcome,[3],inactive
O=C(O)C(F)(F)C(F)(F)C(F)(F)C(F)(F)C(F)(F)C(F)(F)C(F)(F)C(F)(F)C(F)(F)F,outcome,[11],inactive
same,AC50,[12],12.7 µM (active)
same,AC50,[2],3.53 µM (active)
CCCCCCCCOC(=O)c1ccccc1C(=O)OCCCCCCCC,outcome,[9],inactive
O=C(N[C@H]1CN2CCC1CC2)c1cc2ccoc2cn1,outcome,[10],inactive
Clc1ccc(C(Cl)(Cl)Cl)cc1,outcome,[11],inactive
CC1=C2C[C@H]3[C@@H](CC=C4C[C@@H](O)CC[C@@]43C)[C@@H]2CC[C@]12O[C@@H]1C[C@H](C)CN[C@H]1[C@H]2C,outcome,[6],inactive
same,outcome,[13],inactive
same,AC50,[5],12.5 µM (active)
same,outcome,[14],inactive
same,outcome,[7],inactive
same,outcome,[15],inactive
same,outcome,[8],inactive
CCNc1nc(NC(C)C)nc(SC)n1,outcome,[16],inactive
same,AC50,[17],6.58 µM (active)
same,outcome,[18],inactive
same,AC50,[1],16.3 µM (active)
C[C@]12CCC(=O)C=C1CC[C@@H]1[C@@H]2CC[C@@]2(C)[C@H]1CC[C@]2(C)O,AC50,[19],3.82 µM (active) and 2.41 µM (active) and 2.57 µM (active)
CCCCCCCCCc1ccc(O)cc1,outcome,[2],inactive
O=C(O)C(F)(F)C(F)(F)C(F)(F)C(F)(F)C(F)(F)C(F)(F)C(F)(F)C(F)(F)F,AC50,[6],36.7 µM (active)
same,outcome,[13],inactive
same,AC50,[12],12.8 µM (active)
same,AC50,[2],10.7 µM (active)
same,AC50,[14],13.1 µM (active)
same,outcome,[1],inactive
same,outcome,[15],inactive
same,outcome,[8],inactive
O=NN(c1ccccc1)c1ccccc1,outcome,[1],inactive
CC(C)C(=O)OCC(C)(C)C(OC(=O)C(C)C)C(C)C (stereo unspecified),outcome,[6],inactive
same,outcome,[14],inactive
CCCCCCOC(=O)c1ccccc1C(=O)OCCCCCC,outcome,[2],inactive
same,outcome,[5],inactive
Cc1ccccc1CO[C@@H]1C[C@@]2(C(C)C)CC[C@]1(C)O2,outcome,[18],inactive
CCC(C)(CC)c1cc(NC(=O)c2c(OC)cccc2OC)on1,AC50,[20],0.981 µM (active)
same,outcome,[12],inactive
C1CC2OC2CC1C1CO1 (stereo unspecified),outcome,[15],inactive
ClC1=C(Cl)[C@]2(Cl)[C@@H]3[C@@H]4C[C@@H]([C@H]5O[C@@H]45)[C@@H]3[C@@]1(Cl)C2(Cl)Cl,outcome,[3],inactive
same,outcome,[15],inactive
ClC(Cl)=C(c1ccc(Cl)cc1)c1ccc(Cl)cc1,outcome,[2],inactive
C[C@]12CCC(=O)C=C1CC[C@@H]1[C@@H]2CC[C@]2(C)C(=O)CC[C@@H]12,outcome,[9],inactive
same,outcome,[10],inactive
Oc1ccc(C(c2ccc(O)cc2)(C(F)(F)F)C(F)(F)F)cc1,outcome,[9],inactive
same,AC50,[6],13.5 µM (active)
same,outcome,[2],inactive
same,outcome,[1],inactive
same,outcome,[15],inactive
CC#Cc1cc(C)nc(Nc2ccccc2)n1,outcome,[6],inactive
Oc1c(Cl)c(Cl)c(Cl)c(Cl)c1Cl,outcome,[2],inactive
O=S(=O)(O)C(F)(F)C(F)(F)C(F)(F)C(F)(F)C(F)(F)C(F)(F)F,outcome,[6],inactive
same,AC50,[2],1.85 µM (active)
same,outcome,[5],inactive
same,outcome,[15],inactive
O=C(NC(=O)c1cc(F)c(F)cc1Cl)Nc1cc(F)ccc1N1CCC(C(=O)O)CC1,AC50,[2],7.81 µM (active)
Cc1cc2c3c(c1)C(c1ccccc1)=N[C@@H](NC(=O)c1ccncc1)C(=O)N3CC2,outcome,[14],inactive
CCCN(CCC)N=O,outcome,[6],inactive
same,outcome,[14],inactive
same,outcome,[7],inactive
same,outcome,[1],inactive
same,outcome,[15],inactive
Nc1ccc(-c2ccc(N)cc2)cc1,outcome,[10],inactive
CCC(C)(c1ccc(O)cc1)c1ccc(O)cc1,AC50,[2],11.2 µM (active)
Cc1ccc(O)c(C)c1,outcome,[2],inactive
